Screening results deposited in PubChem BioAssay by several laboratories.
Compounds with a hit are over-represented: about 0.95% of the library has one in this group of screens.
ROCK2 blocker = ROCK2 (human) kinase inhibition | inhibition, % at 6 µM | O75116 | purified ROCK2, Kinase-Glo ATP depletion luminescence | AID 604 | 0.35% of 60,000 active;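 active = inhibition above the screen-wide mean inhibition plus 3 SD, cut at about 18% in these data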;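 note: plate controls were DMSO wells for no effect and Y-27632 control wells after no-enzyme background subtraction for full effect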
SKBR3 24h inh = SK-BR-3 proliferation inhibitors | SK-BR-3 viability, CellTiter-Glo ATP luminescence, 24 h; hits give low values | viability, % at 10 µM | 0.47% of 41,000 active | AID 847;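 active = viability at or below the median of all test compounds minus 3 SD, in both replicates if run twice, cut at about 45% in these data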;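 note: 100% = median untreated cell wells and 0% = median positive control drug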
WNV protease inh = blocks West Nile virus NS2B-NS3 protease activity; P06935; WNV NS2B-NS3 protease, fluorogenic substrate Ex360/Em465; hits give low values; z-score (test concentration not listed); 0.18% of 65,000 active; AID 577; in the data active = z-score below about -3
PKA inh = inhibitors of human protein kinase A. PKA Kemptide phosphorylation, Kinase-Glo ATP luminescence. inhibition, % at 6 µM. 0.1% of 65,000 active. AID 524;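 active = inhibition above the screen-wide mean inhibition plus 3 SD, cut at about 21% in these data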
MKP-1 inh = human dual specificity phosphatase 1 inhibition; 0.15% of 65,000 active; recombinant MKP-1, OMFP hydrolysis fluorescence; inhibition, %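 (compounds tested at a single concentration somewhere between 10 and 100 µM)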; P28562;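 active = inhibition above about 50%, limit read from the data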;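 note: 0% = DMSO max control wells and 100% = wells with enzyme stopped by NaOH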
Target sequence (P28562 whole entry, looked up): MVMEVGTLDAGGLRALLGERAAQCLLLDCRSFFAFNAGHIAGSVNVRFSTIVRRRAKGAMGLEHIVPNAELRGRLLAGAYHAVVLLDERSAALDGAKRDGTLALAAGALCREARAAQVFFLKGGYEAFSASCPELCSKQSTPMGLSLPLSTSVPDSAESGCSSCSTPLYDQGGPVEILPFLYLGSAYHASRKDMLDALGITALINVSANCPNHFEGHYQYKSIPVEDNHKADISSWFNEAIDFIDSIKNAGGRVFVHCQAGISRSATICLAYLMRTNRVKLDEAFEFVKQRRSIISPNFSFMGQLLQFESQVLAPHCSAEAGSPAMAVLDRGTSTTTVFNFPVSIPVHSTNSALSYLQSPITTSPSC
Cdc25B block = inhibitors of human Cdc25B phosphatase | inhibition, %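 (compounds tested at 10 µM final in the well)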 | P30305 | recombinant Cdc25B, OMFP fluorescence Ex485/Em525 | 0.1% of 65,000 active; in the data active = inhibition above about 50%
* hit, by the source's call; . = no result given.

SMILES	ROCK2 blocker	SKBR3 24h inh	WNV protease inh	PKA inh	MKP-1 inh	Cdc25B block
O=C(O)c1ccc(CN2CCCCC2)o1	8.7	84.4	0.13	-0.6	17.4	0.7
CC(C)(NCc1ccccc1Cl)C(=O)O	2.3	88.2	-0.71	4.7	-3.8	6.0
COC(=O)c1ccccc1NC(=O)CN1CCN(C23CC4CC(CC(C4)C2)C3)CC1	-3.5	41.5*	0.69	3.2	-13.4	-5.9
CC(=O)N1CCc2cc(Br)cc(S(=O)(=O)N3CCN(C(=O)c4ccco4)CC3)c21	4.8	70.6	-0.44	11.7	-13.4	-4.6
COc1cccc(NC(=O)C2CCCN(S(=O)(=O)c3cccc4cccnc34)C2)c1 (centres undefined)	5.4	.	-0.29	5.2	-0.7	-19.7
O=C(NCc1cccs1)c1nc2c(nnn2Cc2ccccc2Cl)c(=O)[nH]1	1.6	22.4*	-0.87	3.2	36.7	1.0
O=C1CC(NCc2ccncc2)C(=O)N1c1ccc(Cl)cc1 (centres undefined)	-12.8	73.5	0.71	1.2	-11.1	17.6
O=C1CCN2C=Nc3cccc4ccc1c2c34	2.6	75.2	-0.54	8.1	10.7	79.9*
O=C(Cn1c(NCCCO)nc2ccccc21)c1cccs1	-1.6	.	0.39	4.5	-0.9	-5.7
Cc1onc(-c2ccccc2)c1C(=O)Nc1sc2c(c1C#N)CCC2	3.2	43.9*	1.29	9.5	25.9	-5.9
Cn1c(=O)oc2cc(S(=O)(=O)NCCC(=O)NC3CCCC3)ccc21	4.4	.	-0.95	7.4	51.5*	-18.7
NC/C(=N\O)c1ccc(Cl)cc1Cl	6.6	107.7	-0.4	9.2	10.1	6.5
CCOC(=O)C1=C(CSc2nc(-c3ccncc3)ccc2C#N)OC(N)=C(C#N)C1c1cccnc1 (centres undefined)	20.8*	62.2	-0.95	5.4	9.5	-26.1
N#Cc1c(/N=C/c2cccs2)sc2c1CCCCC2	25.4*	95.0	-1.01	6.3	-12.1	-9.4
CCOC(=O)N1CCC2(CC1)C(C#N)=C(N)Oc1c2c(C)nn1-c1cccc(Cl)c1	10.4	77.2	-0.1	14.2	34.3	-4.7
COc1ccc2c(=O)c3c(=O)n(Cc4ccco4)c(-c4cc(OC)c(OC)c(OC)c4)nc3oc2c1	8.7	26.7*	0.19	-1.1	18.0	6.2
COc1ccc(C2CC(c3cccc(C)c3)n3ncnc3N2)cc1 (centres undefined)	-1.3	.	-4.09*	3.0	-10.5	-16.2
CCn1c(-c2c[nH]c3ccccc23)n[nH]c1=S	6.5	89.4	-0.83	3.1	13.8	3.9
CCCn1cnc2c(c1=O)c1nc3ccccc3nc1n2CCC1=CCCCC1	3.6	95.0	0.33	6.3	-5.8	3.2
CN1CCCN(C(=O)Cc2c(Cl)cccc2Cl)c2nc3ccccc3nc21	-1.4	.	-0.52	-2.8	21.4	-1.3
CCCc1cc(=O)[nH]c(SCC(=O)c2c(N)n(C)c(=O)n(C)c2=O)n1	.	34.1*	0.37	5.8	-5.2	-6.3
CCC1(C)Cc2c(sc3c2c(=O)n(C)c2nnc(SCC(=O)c4ccc(Cl)cc4)n32)CO1 (centres undefined)	-8.3	60.9	0.27	4.3	-3.0	-24.9
COc1cc2c(cc1NC(=O)COC(=O)Cn1cnc3ccccc31)oc1ccccc12	0.5	.	-1.05	23.7*	35.3	-2.0
Cc1sc(NC(=O)CSc2nnc(C)c(=O)[nH]2)c(C#N)c1C	2.6	132.8	-0.48	12.8	2.7	-7.7
O=C(CSc1nc2ccccc2c(=O)[nH]1)Nc1ccc(S(=O)(=O)N2CCCC2)cc1	-1.3	.	1.18	5.5	53.2*	0.0
SMILES	ROCK2 blocker	SKBR3 24h inh	WNV protease inh	PKA inh	MKP-1 inh	Cdc25B block
CCOC(=O)CSc1nnnn1-c1cc(OC)c(Cl)cc1OC	5.2	101.0	-0.99	7.8	5.7	50.8*
O=C(CCC1CCCCC1)N1CCN(Cc2ccc3c(c2)OCO3)CC1	-9.7	78.0	-0.28	-1.2	-8.5	-5.0
CN1Cc2cc(C(=O)c3cc(Cl)cc(CSc4ncccn4)c3O)cnc2NC1=O	4.7	.	-0.96	8.0	54.7*	5.3
CCOCCCn1c(C)nc2c(c1=O)c1nc3ccccc3nc1n2CCC1=CCCCC1	4.4	12.3*	-0.69	4.1	29.3	-12.7
Cc1ccc2nc(N3CCN(C(=O)c4cccs4)CC3)c(C#N)cc2c1	4.1	.	1.05	8.7	-2.5	-8.3
CC(=O)CCc1c[nH]c2c(C(=O)O)cccc12	6.8	.	-1.65	7.2	12.2	2.5
COc1cc(Cn2c(-c3nonc3N)nc3ccccc32)ccc1C	-1.8	35.5*	0.18	-3.6	6.1	-1.9
Cc1ccc(O)c(C(=O)c2cnc3c(c2)CN(CCC(C)C)C(=O)N3)c1	3.8	.	-0.17	10.0	25.0	1.7
O=C(Cc1cccs1)N1CCCC(c2nc3c(nnn3Cc3ccccc3Cl)c(=O)[nH]2)C1 (centres undefined)	7.0	.	1.49	3.9	27.3	13.0
Cc1nnc(SCC(=O)c2c(N)n(C)c(=O)n(C)c2=O)[nH]c1=O	2.5	.	-1	8.2	-15.4	1.3
COc1ccccc1-n1c(C)nnc1SCC(=O)Nc1cc(C)cc(C)c1	4.8	88.4	-9.13*	-0.5	9.5	3.2
CCC(C)[C@@H](NC(=O)OC(C)(C)C)c1nnc(S(=O)(=O)Cc2cccc(C)c2)o1 (some centres undefined)	-0.3	20.8*	-0.48	4.5	17.6	-6.0
Cc1ccc(CN2CCN(CC(=O)N3CCC(C(N)=O)CC3)C2=O)cc1	4.2	.	0.7	9.1	-1.5	69.9*
Cc1oc(-c2ccc(Cl)cc2)nc1CN1CCCC(C(=O)N2CCN(C(=O)c3ccco3)CC2)C1 (centres undefined)	0.6	.	-1.43	-1.4	15.2	-3.1
CC(=O)N1CCc2cc(Br)cc(S(=O)(=O)N3CCCCCC3)c21	-1.6	40.7*	1.15	1.7	15.8	-0.2
COc1c(S(=O)(=O)n2nc(C)cc2C)ccc(Cl)c1Cl	3.0	87.0	0.36	-2.5	-2.9	-9.9
c1ccc(Cn2ncc3c2ncn2nc(-c4ccncc4)nc32)cc1	8.7	94.6	0.67	48.5*	-5.7	-7.5
COc1ccc(N/C(C)=C2/C(=O)C(=O)N(CCO)C2c2ccc(Br)cc2)cc1 (centres undefined)	7.5	83.2	-1.21	7.8	-21.3	3.2
COc1cccc(OC)c1OCC(C)CNCC1CCCO1 (centres undefined)	15.0	93.5	0.53	5.0	-12.2	-24.4
CN1/C(=N\O)c2cccc3cccc1c23	37.3*	101.4	0.92	9.7	29.7	3.7
CCOc1nc(Nc2ccc(-c3nc4ccccc4o3)cc2)nc(N2CCOCC2)n1	5.7	71.7	-0.43	11.8	41.6	0.4
c1ccc2c(-c3ccncc3)c[nH]c2c1	89.4*	65.4	1.52	65.3*	-25.6	4.0
CC(C)(C)c1cc(C(=O)O)c(CN2CCCCC2)o1	6.6	117.9	-1.06	1.9	-15.7	79.4*
